High-throughput results deposited in PubChem by National Center for Advancing Translational Sciences (NCATS).
This is a sample that favours compounds with a hit; in the whole collection about 10% have one here.
G9a block – G9a (human) methyltransferase inhibition. Q96KQ7. Potency, µM (top dose mostly 102 µM), without a hit: at the top dose activity, negative = inhibition, most hits filed as inhibitors. 350,000 tested, 8.8% active. G9a H3K9 monomethylation, AlphaScreen, 2 h; further: potency means the concentration at half of the fitted maximal effect; nearly all actives have a fitted effect of over 75% in size
Target sequence (Q96KQ7 913-1193 limits assumed): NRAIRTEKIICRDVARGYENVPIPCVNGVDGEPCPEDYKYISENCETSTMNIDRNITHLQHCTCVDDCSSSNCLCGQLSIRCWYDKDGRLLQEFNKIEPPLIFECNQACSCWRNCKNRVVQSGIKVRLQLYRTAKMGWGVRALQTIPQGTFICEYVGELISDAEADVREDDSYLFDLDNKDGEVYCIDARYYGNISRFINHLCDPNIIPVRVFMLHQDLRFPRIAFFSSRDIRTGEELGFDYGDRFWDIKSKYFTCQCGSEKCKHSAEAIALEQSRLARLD
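Methyltransferase reactions run at room temperature for 2 h (20 nM enzyme, 500 nM biotin-H3K9 peptide, 20 uM SAM) after a 15 min compound preincubation; product detected by AlphaScreen beads and anti-H3K9me1 antibody.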
MmCpn inh – blocks the Methanococcus maripaludis chaperonin Mm-Cpn; purified Mm-Cpn ATPase, ADP Transcreener TR-FRET; Potency, µM (doses to about 76.9 µM), without a hit: at the highest dose activity, negative = inhibition, most hits filed as inhibitors; 330,000 tested, 0.031% active; AID 504842; further: potency means the concentration at half of the fitted maximal effect; nearly all actives have a fitted effect of over 80% in size
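TR-FRET (320 nm excitation; 590 and 665 nm emission) reports ADP made from 10 uM ATP by 25 nM enzyme; compounds were preincubated 10 min, reaction run 30 min, both at 37°C.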
CCT modulator – changes cytosolic chaperonin activity | purified chaperonin ATPase assay, HTRF ADP detection, 30 min | activity change, % (concentration not given with the values), hits read low | 360,000 tested, 0.3% active; in the data active means activity change below about -30%
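We incubate TRiC, 40 or 20 nM final, with library compounds at 76 uM and 10 uM ATP for 30 min at 37 °C. ADP formed is detected with Transcreener HTRF reagents after 30 min at room temperature.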
Sfp PPTase inh – Sfp phosphopantetheinyl transferase inhibition; 310,000 tested, 3.5% active; Biochemical Sfp PPTase activity, qHTS; Potency, µM, without a hit: largest response in the series, negative = inhibition, hits mostly inhibitors;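 further: the enzyme is Sfp with the accession as filed and its product quenches rhodamine fluorescence; potency means the concentration at half of the fitted maximal effect; 0% = enzyme reaction without inhibitor and -100% = no enzyme wells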
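Compounds were incubated with enzyme (final 15 nM) for 15 min at room temperature before substrate addition started the reaction. Fluorescence at 525 nm excitation, 598 nm emission was recorded immediately and after 30 minutes.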
PLK1 PBD inh – PLK1 (human) polo-box domain binding inhibition | Plk1 PBD binding of FITC phosphopeptide, fluorescence polarization | Potency, µM, inactives show max response, negative = inhibition, hits mostly inhibitors | 360,000 tested, 2.8% active | P53350; further: potency means the concentration at half of the fitted maximal effect; series mostly up to about 57 µM; nearly all actives have a fitted effect of over 65% in size
VDR inh – inhibitors of human vitamin D receptor. P11473. VDR-SRC2-3 peptide fluorescence polarization, 2 h. AID 504847. Potency, µM, for inactives: max response, negative = inhibition, most hits filed as inhibitors. 400,000 tested, 0.93% active; further: potency means the concentration at half of the fitted maximal effect
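Signal is fluorescence polarization, reporting how far test compounds block the interaction of VDR with the SRC2-3 coregulator peptide after a 2 h room-temperature incubation.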
Numbers without * were called inactive; ? = inconclusive; · = no result given; [ ] = dose if it differs, or a comment. Unless noted, the call rests on the fitted dose curve; in most records, active means well fitted curve in the direction sought with a large enough effect; inconclusive means small, poorly fitted or top-dose-only effect, or another doubt; inactive means no such curve, though single readings can be large; an effect the other way counts as inactive or inconclusive. Unless noted, on the % scale 0 is the no-effect control and ±100 the full control effect.

SMILES | G9a block | MmCpn inh | CCT modulator | Sfp PPTase inh | PLK1 PBD inh | VDR inh
COC(=O)CN1C(=O)C(O)(c2c(C)[nH]c3ccccc23)c2ccccc21 (stereo not given) | 7.6%[59 µM] | · | · | · | · | 5.0%
CCCNC(=O)CCC(=O)N1Cc2cccc(OC)c2Oc2ncccc21 | 2.7%[59 µM] | · | · | · | · | 10.9%
COc1ccccc1CNC(=O)Cn1nc(C)n2cccc2c1=O | -6.5%[59 µM] | · | · | · | · | 9.5%
COc1ccc(C2=NS(=O)(=O)N(C)C(C(=O)Nc3ccc(OC)c(OC)c3)=C2)cc1 | 35.5µM* | 1.3% | 1.7 | -11.5% | -22.7% | -5.8%
CSc1ccc(CNC(=O)C(C)n2nc(C)c3c(C)n(-c4ccccc4)nc3c2=O)cc1 (stereo not given) | ? | -1.1% | -2.0 | 4.6% | 21.2µM* | -21.4%
C/C(=C\c1ccco1)C1C(C#N)=C(N)OC2=C1C(=O)CC(C)(C)C2 (stereo not given) | ? | -4.2% | 0.9 | 20µM* | -13.4% | -5.2%
O=C(O)c1cccc(CSc2nc(-c3ccc(Cl)cc3)cc(C(F)(F)F)n2)c1 | -4.7%[2.33 µM] | -5.6% | -1.9 | -6.1% | 26.7µM* | ?
CCOCCc1nn2c(=O)cc(COC(=O)c3ccc(NC(=O)C(C)(C)C)cc3)nc2s1 | 3.9%[59 µM] | · | · | · | · | -6.9%
Cc1cccc(-n2c(CCc3ccccc3)nnc2SCC(=O)c2ccccc2)c1 | 1.78µM* | 1.6% | -2.1 | 50.1µM* | 2.0% | ?
Cn1nc(-c2ccc(Cl)cc2)c2cc(C(=O)N3CCOCC3)sc21 | -13.4% | -2.1% | -6.1 | 3.6% | -1.2% | -8.3%
CN=c1scc(-c2ccc([N+](=O)[O-])cc2)n1/N=C/c1ccco1 | 50.1µM* | -0.1% | 0.0 | 7.5% | -2.3% | -14.0%
CN(CC(=O)Nc1ccc(F)cc1)C(=O)CCc1nc2sc3c(c2c(=O)[nH]1)CCCC3 | 56.2µM* | -6.3% | -2.2 | · | -7.8% | -3.4%
CCOc1ccccc1-n1c(N)c(C(N)=O)sc1=S | 35.5µM* | 0.2% | 1.2 | -17.6% | ? | -14.6%
COC(=O)C1(CO)NC(c2cccs2)C2C(=O)N(c3ccccc3)C(=O)C21 (stereo not given) | -7.9% | 2.6% | 0.1 | 10.2% | 26.7µM* | 17.9%
CN(C)S(=O)(=O)c1cccc(NC(=S)NC(=O)C2CCCCC2)c1 | ? | -3.0% | 2.0 | -13.4% | -7.0% | -12.2%
CCCn1cc(S(=O)(=O)CC(=O)N2CCc3ccccc32)c2ccccc21 | ? | -1.0% | 0.1 | -3.7% | 29.9µM* | ?
Cc1ccc(C)c(N2CCN(S(=O)(=O)c3cc(Br)cc4c3N(C(=O)C3CC3)CC4)CC2)c1 | 1.1%[59 µM] | · | · | · | · | -3.2%
O=C(Nc1ccc(-c2n[nH]c(=S)o2)cc1)c1ccccc1 | 31.6µM* | -3.0% | -6.7 | -14.7% | ? | -8.5%
O=C1NC2(CCCCC2)C(=O)N1/N=C/c1ccccc1Br | 14.2% | ? | -1.6 | 12.3% | -3.9% | -12.1%
CN(C)S(=O)(=O)c1cccc(NC(=S)N/N=C/C2CC=CCC2)c1 (stereo not given) | 5.62µM* | 1.7% | -0.3 | -21.2% | -16.7% | ?
Cc1nc(SCCC(C)C)c([N+](=O)[O-])[nH]1 | 28.2µM* | -0.6% | 1.5 | 9.8% | -24.5% | 1.1%
O=C(Nc1ccc(Cl)cc1Cl)c1cc(S(=O)(=O)NCc2ccc3c(c2)OCO3)ccc1F | 6.4%[59 µM] | · | · | · | · | 12.2%
COc1ccccc1OC(C)C(=O)Nc1c(C(=O)c2ccc(Cl)cc2)oc2ccccc12 (stereo not given) | 12.3%[59 µM] | · | · | · | · | -14.8%
CC(Sc1nnc2ccccn12)C(=O)Nc1ccc(N2CCOCC2)cc1 (stereo not given) | · | -1.0% | -3.7 | · | -13.3% | ?
Cc1ccc(Cn2c(C(=O)O)c(CNCc3cccs3)c3ccc(C)cc32)cc1 | -9.3%[59 µM] | · | · | · | · | 17.9%
O=C(Cn1cc(S(=O)(=O)Cc2ccc(F)cc2)c2ccccc21)NCCc1ccccc1 | -7.8%[59 µM] | · | · | · | · | 4.4%
Cc1ccc2nc3c(c(N)c2c1)CCN3c1ccccc1 | 17.8µM* | -4.8% | -2.3 | -16.3% | -20.6% | 10.3%
O=c1cc(N2CCc3ccccc32)[nH]c(=O)n1-c1ccccc1Cl | -33.5% | -1.2% | -5.6 | 2.0% | -12.8% | -3.7%
c1ccc(Nc2ccccn2)nc1 | 0.501µM* | 0.0% | -2.8 | -0.8% | -3.8% | 0.6%
